Each compound was assayed on Schistosoma mansoni schistosomula (LE) (assay: XTT viability relative to DMSO control; higher = more viable (less active)). Conditions: 72 h; 10 µM.
Description: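 XTT/PMS was then added for a further 24 h (72 h total) and A450 was read. % viability = (sample - heat-killed control)/(DMSO control - heat-killed control) x 100, from duplicate wells in two independent experiments.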
NC(=O)c1cc(-c2ccsc2)ccc1OCCOc1ccccc1 showed an XTT viability of 89.5%. With Cc1cc(OCC(=O)NCc2ccccc2)c2cc(Br)ccc2n1 the XTT viability was 111%. Compound O=C1Nc2ccc(Br)cc2C12NCCc1c2[nH]c2ccccc12 (stereo not given) has an XTT viability of 109%. COc1ccc2nccc(NC(=O)C3CCN(CCc4ccc(Cl)cc4)CC3)c2n1 showed an XTT viability of 77.2%. In the case of COc1ccccc1C(C)NCC(=O)Nc1cc(C(F)(F)F)ccc1Cl (stereo not given), the XTT viability was 67.7%. In the case of CC(Oc1cccc(Cl)c1)C(=O)Nc1ccc2oc(-c3ccncc3)nc2c1 (stereo not given), the XTT viability was 109%. Work on COc1ccc(-c2cnc3ccc(NCc4ccc(S(N)(=O)=O)cc4)nn23)cn1 yielded an XTT viability of 125%. In the case of CC(C(=O)N1CCCC1)N1CCN(S(=O)(=O)c2ccc(C(C)(C)C)cc2)CC1 (stereo not given), the XTT viability was 109%. For Nc1ncnc2c1c(-c1cnc3ccccc3c1)nn2CC1CCNCC1, the XTT viability was 169%. Compound Cc1cc2nc(NC(=O)C(C)(C)C)nc(Cl)c2n1Cc1ccc(Cl)cc1 has an XTT viability of 109%. In the case of O=C(Nc1ccc(F)c(-c2nc3cc(-c4ccccc4)cnc3[nH]2)c1)N1CCCC1, the XTT viability was 111%. With COc1cc(C(F)(F)F)nc2ccc(C)c(N)c12 the XTT viability was 79.3%. Work on CCN(CC)S(=O)(=O)c1ccc(C(=O)Nc2cc(C)nn2-c2nc(C)c(C)c(=O)[nH]2)cc1 yielded an XTT viability of 80.6%. For O=C(C1CCN(c2nnc(-n3cccc3)s2)CC1)N1CCC(Cc2ccccc2)CC1, the XTT viability was 103%. Work on CC(C)(C)CN1C(=O)C(c2ccccc2)(c2ccccc2)N=C1N yielded an XTT viability of 88.6%. Compound O=C(Nc1cccc(-c2ccc(NCCCN3CCCC3)nc2)c1)c1ccccc1 has an XTT viability of 67.8%. Compound COc1cccc2c(C)nc(N=C(N)N)nc12 has an XTT viability of 93.3%. O[C@@H](c1cc(C(F)(F)F)nc2c(C(F)(F)F)cccc12)[C@H]1CCCCN1 gave an XTT viability of -0.139%. Work on CC(C)(C)C(=O)N(CCCCCCN1C[C@H](O)[C@@H](O)[C@H](O)[C@H]1CO)C1CCCCCC1 yielded an XTT viability of 122%. For Cc1cc(C(=O)Nc2cnn(Cc3ccc(Cl)cc3Cl)c2)no1, the XTT viability was 91.7%. COc1ccc(-c2onc(C(F)(F)F)c2-c2ccc(Cl)cc2)c(O)c1 gave an XTT viability of 0.0885%. CC(C)(C)c1ccc(N[C@@H]2CCCC[C@H]2NC(=O)c2ccco2)cc1 showed an XTT viability of 117%. Work on CCOc1ccccc1C(=O)Nc1cccc(-c2nc3ncccn3c2C)c1 yielded an XTT viability of 107%. CC1COC2(CCN(c3nc(=O)c4cc(C(F)(F)F)cc([N+](=O)[O-])c4s3)CC2)O1 (stereo not given) gave an XTT viability of 80%. In the case of COc1ccc(-c2nc(-c3cccc(NC(=O)Cc4ccc(F)cc4)c3)no2)cc1OC, the XTT viability was 137%. Work on COc1ccc(C2CC(c3cccs3)=NN2C(=O)c2ccco2)cc1OC (stereo not given) yielded an XTT viability of 65.7%. Work on Cc1ccc(S(=O)(=O)n2cc(-c3ccnc(N)c3)c3cc(Br)cnc32)cc1 yielded an XTT viability of 4.55%. Cc1cccc(Cn2ccc(NC(=O)c3ccc4c(c3)OCO4)n2)c1 showed an XTT viability of 93.2%. With Cc1nn(C)cc1C(C)Nc1nncc(-c2ccc(C(F)(F)F)cc2)n1 (stereo not given) the XTT viability was 77.5%. Compound CN1CCN(S(=O)(=O)c2ccc(-c3ccc4c(Nc5ccc6nn[nH]c6c5)ccnc4c3)cc2)CC1 has an XTT viability of 152%. With COc1cccc(CC(=O)N2CCC(n3c(C)nc4ccc(F)cc43)CC2)c1 the XTT viability was 116%. Work on CNC(=O)c1nn(C)c2c1C(C)(C)Cc1cnc(Nc3ccc(N4CCN(C)CC4)cc3)nc1-2 yielded an XTT viability of 157%. In the case of COc1ccc(OC(C)C(=O)Nc2ccc(Cl)cc2C)cc1 (stereo not given), the XTT viability was 97.2%. COC(=O)c1c(NC(=O)c2cc3ccccc3oc2=O)sc2c1CCN(Cc1ccccc1)C2 was tested, and the XTT viability was 76.3%. In the case of CC(C)n1ncc2c(C(=O)NCC(c3cccs3)N3CCOCC3)cc(-c3ccccc3)nc21 (stereo not given), the XTT viability was 71.6%. With CC[C@@H]([C@H](C)O)n1ncn(-c2ccc(N3CCN(c4ccc(OC[C@@H]5CO[C@@](Cn6cncn6)(c6ccc(F)cc6F)C5)cc4)CC3)cc2)c1=O the XTT viability was 88.8%. Cc1[nH]c2ccccc2c1C(c1cccs1)N1CCN(C)CC1 (stereo not given) showed an XTT viability of 6.43%. Work on CCc1cc(=O)n(C)c(SC(C)C(=O)Nc2ccc(F)cc2)n1 (stereo not given) yielded an XTT viability of 115%. Brc1c(-c2ccc3c(c2)OCO3)nc2ncccn12 gave an XTT viability of 99.9%. Work on O=C1N(Cc2cc3ccccc3s2)CC2CN(Cc3ccccc3)CCN12 (stereo not given) yielded an XTT viability of 87.2%.

Source: the supplement of paper PMC6805474
